Source: the supplement of paper PMC10849652
Of roughly 7,900 targets only a part is listed; those with a hit were picked by preference. About 0.6% of all pairs of compound and target were hits.

Columns and labels:
Assay in all cases: log2 fold change, soluble protein after heating vs DMSO (PISA); higher = thermal stabilisation; K562 cells, 10 uM, 30 min; active = over 0.2 and 3.5 SD of the protein, either way, in both replicates (recomputed)
[1] = compound: CC[C@@H]1C(=O)N(C)c2cnc(Nc3ccc(C(=O)NC4CCN(C)CC4)cc3OC)nc2N1C1CCCC1
Outline: (§1)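 For each measurement, 10 μM compound was applied for 30 min to K562 cells at 2×10^6 cells/mL. Aliquots were heated for 3 min across 48°C-58°C, pooled, and extracted in PBS with 0.5% NP-40 at 4°C; the supernatant after 21,000xg for 90 min was soluble protein. This was quantified by TMTpro 16plex LC-MS/MS with channel sums equalised, and thermal stability was reported relative to control samples from duplicates, on a log2 fold-change scale.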

volasertib = compound: CC[C@@H]1C(=O)N(C)c2cnc(Nc3ccc(C(=O)N[C@H]4CC[C@H](N5CCN(CC6CC6)CC5)CC4)cc3OC)nc2N1C(C)C [volasertib]
Outline: as §1

[2] = compound: CC[C@H](C)N1C=C(C2=C(C=C(C=C21)C3=CN=C(C=C3)N4CCNCC4)C(=O)NCC5=C(C=C(NC5=O)C)C)C
Outline: as §1

epoxomicin = compound: CC[C@H](C)[C@@H](C(=O)N[C@@H]([C@@H](C)O)C(=O)N[C@@H](CC(C)C)C(=O)[C@]1(CO1)C)NC(=O)[C@H]([C@@H](C)CC)N(C)C(=O)C [epoxomicin]
Outline: as §1

[3] = compound: CCn1c(C(=O)N(C2CC2)C2CC2)cc2c3c(ncn3C)c(Nc3cc(C)n(C)n3)nc21
Outline: as §1

[4] = compound: CCn1cc(-c2ccnc3[nH]c(-c4cccc(CN(C)C)c4)cc23)c(-c2ccc(NC(=O)N(C)C)cc2)n1
Outline: as §1

[5] = compound: CN(C)CC(=O)Nc1ccc2[nH]c(=O)c3ccccc3c2c1
Outline: as §1

rosiglitazone = compound: CN(CCOC1=CC=C(C=C1)C[C@H]2C(=O)NC(=O)S2)C3=CC=CC=N3 (racemic) [rosiglitazone]
Outline: as §1

[6] = compound: CN1C2=C(C3=C1C(=O)N(N=C3)CC4=CC(=CC=C4)N)SC(=C2)S(=O)C
Outline: as §1

[7] = compound: CN1CCC(CNc2ccc3ncc(-c4cccc(OC(F)(F)F)c4)n3n2)CC1
Outline: as §1

Measured: log2 fold change

RALA (UniProt P11233)
active: [7] 0.434
inactive: [1] 0.084 | volasertib 0.025 | [2] -0.044 | epoxomicin -0.054 | [3] 0.021 | [4] 0.029 | [5] -0.029 | rosiglitazone -0.021 | [6] -0.115

RBM22 (UniProt Q9NW64)
active: volasertib -0.3
inactive: [1] -0.027 | [2] 0.002 | epoxomicin -0.009 | [3] -0.018 | [4] 0.061 | [5] -0.058 | rosiglitazone 0.005 | [6] 0.011 | [7] -0.003

RABGGTA (UniProt Q92696)
Sequence of UniProt Q92696 (Q92696 whole entry, looked up): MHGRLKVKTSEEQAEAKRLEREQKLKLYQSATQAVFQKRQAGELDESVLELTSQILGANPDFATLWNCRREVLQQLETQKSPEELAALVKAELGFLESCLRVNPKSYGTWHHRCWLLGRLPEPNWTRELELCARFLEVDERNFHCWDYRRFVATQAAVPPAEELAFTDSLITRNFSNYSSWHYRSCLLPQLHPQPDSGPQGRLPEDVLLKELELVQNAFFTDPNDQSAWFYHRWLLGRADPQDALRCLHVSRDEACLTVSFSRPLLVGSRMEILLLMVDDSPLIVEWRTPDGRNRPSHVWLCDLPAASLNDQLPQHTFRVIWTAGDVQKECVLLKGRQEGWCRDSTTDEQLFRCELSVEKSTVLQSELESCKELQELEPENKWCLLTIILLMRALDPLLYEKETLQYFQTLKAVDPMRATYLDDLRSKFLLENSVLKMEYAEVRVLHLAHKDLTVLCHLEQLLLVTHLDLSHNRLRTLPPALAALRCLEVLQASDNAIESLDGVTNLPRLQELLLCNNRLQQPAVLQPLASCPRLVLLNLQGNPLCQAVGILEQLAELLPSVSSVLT
inactive: [1] 0.029 | volasertib -0.087 | [2] -0.013 | epoxomicin 0.021 | [3] -0.032 | [4] -0.051 | [5] -0.015 | rosiglitazone 0.054 | [6] -0.111 | [7] -0.023

RAVER1 (UniProt E9PAU2)
inactive: [1] -0.222 | [2] 0.13 | epoxomicin 0.147 | [3] -0.058 | [4] -0.006 | [5] 0.174 | rosiglitazone 0.056 | [6] -0.007 | [7] -0.375
active: volasertib -1.93

RPS19 (UniProt P39019)
inactive: [1] 0.147 | volasertib 0.319 | [2] 0.008 | epoxomicin -0.115 | [3] 0.041 | [4] 0.091 | [5] -0.073 | rosiglitazone -0.063 | [6] 0.147 | [7] 0.121

RECQL (UniProt P46063)
inactive: [1] -0.032 | volasertib -0.014 | [2] 0.002 | epoxomicin 0 | [3] 0.009 | [4] -0.021 | [5] 0.016 | rosiglitazone 0.032 | [6] -0.076 | [7] 0.058

RNASET2 (UniProt O00584)
inactive: volasertib -0.196 | [2] 0.023 | epoxomicin -0.027 | [3] 0.039 | [4] 0.045 | [5] 0.036 | rosiglitazone -0.006 | [6] -0.036
active: [1] -0.275 | [7] -0.413

RRP12 (UniProt Q5JTH9)
Sequence of UniProt Q5JTH9 (Q5JTH9 whole entry, looked up): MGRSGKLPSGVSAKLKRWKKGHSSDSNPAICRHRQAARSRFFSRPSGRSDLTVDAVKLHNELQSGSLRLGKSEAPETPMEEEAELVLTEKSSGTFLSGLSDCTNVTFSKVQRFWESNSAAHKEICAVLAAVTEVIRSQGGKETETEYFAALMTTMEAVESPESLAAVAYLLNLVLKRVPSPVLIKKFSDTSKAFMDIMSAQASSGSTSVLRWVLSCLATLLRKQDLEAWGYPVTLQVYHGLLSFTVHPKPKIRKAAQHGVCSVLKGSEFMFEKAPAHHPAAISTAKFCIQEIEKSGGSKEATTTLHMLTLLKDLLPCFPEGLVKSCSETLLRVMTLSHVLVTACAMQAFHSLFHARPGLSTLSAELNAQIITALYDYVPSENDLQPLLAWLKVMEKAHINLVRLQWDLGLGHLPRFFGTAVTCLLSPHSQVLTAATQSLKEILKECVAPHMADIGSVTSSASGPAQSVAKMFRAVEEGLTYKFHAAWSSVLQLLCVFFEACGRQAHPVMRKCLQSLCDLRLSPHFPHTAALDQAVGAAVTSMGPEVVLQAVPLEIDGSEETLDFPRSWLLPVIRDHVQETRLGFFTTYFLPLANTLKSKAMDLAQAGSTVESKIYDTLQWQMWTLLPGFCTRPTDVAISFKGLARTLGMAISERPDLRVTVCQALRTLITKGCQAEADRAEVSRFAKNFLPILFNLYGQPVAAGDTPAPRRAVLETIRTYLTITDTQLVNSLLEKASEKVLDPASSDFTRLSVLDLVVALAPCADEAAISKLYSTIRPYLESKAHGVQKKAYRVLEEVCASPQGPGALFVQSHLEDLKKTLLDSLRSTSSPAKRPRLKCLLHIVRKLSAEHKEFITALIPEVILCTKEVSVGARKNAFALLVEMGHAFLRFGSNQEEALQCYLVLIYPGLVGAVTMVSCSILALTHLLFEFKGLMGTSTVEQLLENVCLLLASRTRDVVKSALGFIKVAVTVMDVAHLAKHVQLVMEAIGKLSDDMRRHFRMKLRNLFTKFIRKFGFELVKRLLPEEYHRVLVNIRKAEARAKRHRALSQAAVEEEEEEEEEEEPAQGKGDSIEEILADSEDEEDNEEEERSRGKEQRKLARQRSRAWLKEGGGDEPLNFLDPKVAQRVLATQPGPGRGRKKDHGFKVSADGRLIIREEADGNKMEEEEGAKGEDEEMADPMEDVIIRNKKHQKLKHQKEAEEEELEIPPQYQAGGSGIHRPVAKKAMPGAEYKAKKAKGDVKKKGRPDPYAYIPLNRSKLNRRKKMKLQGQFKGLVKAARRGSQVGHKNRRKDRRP
inactive: [1] 0.246 | volasertib 0 | [2] 0.029 | epoxomicin 0.054 | [3] -0.036 | [4] -0.057 | [5] -0.046 | rosiglitazone 0.026 | [6] 0.066 | [7] 0.161

RARS2 (UniProt Q5T160)
inactive: [1] -0.121 | [2] -0.003 | epoxomicin 0.04 | [3] 0.013 | [4] -0.046 | [5] 0.026 | rosiglitazone 0.019 | [6] -0.065 | [7] -0.143
active: volasertib -0.238

RIOK2 (UniProt Q9BVS4)
Sequence of UniProt Q9BVS4 (Q9BVS4 whole entry, looked up): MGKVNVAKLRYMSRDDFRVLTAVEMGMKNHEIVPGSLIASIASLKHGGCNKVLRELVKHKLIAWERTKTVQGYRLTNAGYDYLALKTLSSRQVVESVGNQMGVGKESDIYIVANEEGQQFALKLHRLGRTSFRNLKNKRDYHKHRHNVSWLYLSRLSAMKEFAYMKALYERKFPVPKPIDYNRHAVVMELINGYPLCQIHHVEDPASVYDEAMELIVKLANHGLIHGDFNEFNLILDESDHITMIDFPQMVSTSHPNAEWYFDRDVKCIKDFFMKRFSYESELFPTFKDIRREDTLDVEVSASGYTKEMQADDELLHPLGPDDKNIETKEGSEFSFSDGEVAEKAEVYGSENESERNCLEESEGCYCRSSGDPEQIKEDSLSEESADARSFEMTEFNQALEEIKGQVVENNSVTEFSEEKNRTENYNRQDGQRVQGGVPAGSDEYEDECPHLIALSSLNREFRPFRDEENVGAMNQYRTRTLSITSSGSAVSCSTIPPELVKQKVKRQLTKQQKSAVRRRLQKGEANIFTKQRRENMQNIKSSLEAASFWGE
inactive: [1] 0.133 | volasertib 0.267 | [2] 0.015 | epoxomicin -0.032 | [3] 0.019 | [4] -0.013 | [5] -0.038 | rosiglitazone 0.014 | [6] 0.085 | [7] 0.202

SLC19A1 (UniProt P41440)
inactive: [1] 0.08 | volasertib 0.078 | [2] -0.062 | epoxomicin 0.087 | [3] 0.019 | [4] -0.047 | [5] 0.003 | rosiglitazone 0.019 | [6] -0.109 | [7] 0.172

SAMSN1 isoform 3 (UniProt Q9NSI8)
inactive: [1] -0.069 | volasertib -0.153 | [2] 0.026 | epoxomicin 0.018 | [3] -0.02 | [4] -0.065 | [5] 0.017 | rosiglitazone 0.067 | [6] 0
active: [7] -0.253

RBM27 (UniProt Q9P2N5)
Sequence of UniProt Q9P2N5 (Q9P2N5 whole entry, looked up): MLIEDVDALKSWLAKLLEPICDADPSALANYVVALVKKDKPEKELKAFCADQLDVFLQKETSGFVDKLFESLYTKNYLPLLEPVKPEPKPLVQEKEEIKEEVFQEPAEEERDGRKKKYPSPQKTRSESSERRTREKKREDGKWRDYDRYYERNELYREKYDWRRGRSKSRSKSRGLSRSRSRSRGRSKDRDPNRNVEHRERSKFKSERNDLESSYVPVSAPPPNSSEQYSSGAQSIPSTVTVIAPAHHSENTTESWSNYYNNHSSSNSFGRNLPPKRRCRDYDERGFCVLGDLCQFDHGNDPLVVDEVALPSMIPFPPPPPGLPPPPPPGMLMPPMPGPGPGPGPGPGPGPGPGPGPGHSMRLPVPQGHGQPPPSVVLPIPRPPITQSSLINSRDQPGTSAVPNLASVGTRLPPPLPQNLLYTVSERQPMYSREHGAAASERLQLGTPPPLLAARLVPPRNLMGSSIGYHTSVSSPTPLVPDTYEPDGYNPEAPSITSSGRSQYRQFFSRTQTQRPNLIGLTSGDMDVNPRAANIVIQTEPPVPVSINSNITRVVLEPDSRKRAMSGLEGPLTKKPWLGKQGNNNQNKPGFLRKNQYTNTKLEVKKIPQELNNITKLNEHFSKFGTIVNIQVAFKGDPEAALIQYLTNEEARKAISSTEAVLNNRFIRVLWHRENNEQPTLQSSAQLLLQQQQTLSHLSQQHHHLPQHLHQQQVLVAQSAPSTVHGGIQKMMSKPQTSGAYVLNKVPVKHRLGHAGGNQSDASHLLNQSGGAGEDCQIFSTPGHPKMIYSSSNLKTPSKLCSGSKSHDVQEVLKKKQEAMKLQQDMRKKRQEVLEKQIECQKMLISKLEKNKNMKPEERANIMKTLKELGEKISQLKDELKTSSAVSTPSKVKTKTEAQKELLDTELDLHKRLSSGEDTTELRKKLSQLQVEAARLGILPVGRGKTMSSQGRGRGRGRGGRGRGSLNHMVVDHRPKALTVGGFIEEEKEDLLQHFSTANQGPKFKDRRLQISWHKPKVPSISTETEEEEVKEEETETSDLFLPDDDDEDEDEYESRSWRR
active: volasertib -0.296
inactive: [1] -0.141 | [2] 0.014 | epoxomicin 0.014 | [3] -0.11 | [4] 0.001 | [5] 0.027 | rosiglitazone 0.055 | [6] -0.013 | [7] -0.068

ROMO1 (UniProt P60602)
inactive: [1] 0.033 | volasertib 0.01 | [2] -0.06 | epoxomicin -0.178 | [3] 0.024 | [4] -0.023 | rosiglitazone -0.023 | [6] 0.125 | [7] 0.049

RBM17 (UniProt Q96I25)
inactive: [1] -0.08 | [2] 0.085 | epoxomicin 0.066 | [3] -0.271 | [4] -0.059 | [5] 0.048 | rosiglitazone 0.099 | [6] 0.088 | [7] -0.037
active: volasertib -0.422

SH2D1B (UniProt O14796)
Sequence of UniProt O14796 (O14796 whole entry, looked up): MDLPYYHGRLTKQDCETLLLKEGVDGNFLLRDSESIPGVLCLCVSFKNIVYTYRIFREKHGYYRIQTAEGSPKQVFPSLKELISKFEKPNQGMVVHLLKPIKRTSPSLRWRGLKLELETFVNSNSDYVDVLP
inactive: [1] -0.068 | volasertib -0.029 | [2] 0.095 | epoxomicin 0.168 | [3] 0.092 | [4] -0.068 | [5] -0.025 | [6] 0.235 | [7] -0.174

RNF220 (UniProt Q5VTB9)
inactive: [1] -0.047 | volasertib -0.114 | [2] 0.085 | epoxomicin -0.021 | [3] -0.045 | [4] -0.043 | [5] -0.03 | rosiglitazone 0.002 | [6] -0.045 | [7] 0.003

RETREG3 (UniProt Q86VR2)
Sequence of UniProt Q86VR2 (Q86VR2 whole entry, looked up): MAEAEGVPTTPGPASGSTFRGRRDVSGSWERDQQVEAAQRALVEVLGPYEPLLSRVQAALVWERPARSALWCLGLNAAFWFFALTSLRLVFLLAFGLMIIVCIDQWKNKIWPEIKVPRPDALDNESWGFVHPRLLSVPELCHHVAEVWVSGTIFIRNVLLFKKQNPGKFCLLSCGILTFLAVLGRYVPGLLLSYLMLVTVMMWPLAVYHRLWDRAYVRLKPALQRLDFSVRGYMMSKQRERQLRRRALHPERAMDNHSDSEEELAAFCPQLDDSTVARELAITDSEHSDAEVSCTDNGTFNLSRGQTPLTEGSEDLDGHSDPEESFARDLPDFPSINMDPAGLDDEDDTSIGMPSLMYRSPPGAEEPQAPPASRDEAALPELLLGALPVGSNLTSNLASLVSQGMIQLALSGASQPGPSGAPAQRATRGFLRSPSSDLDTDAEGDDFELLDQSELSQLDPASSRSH
inactive: [1] -0.04 | volasertib -0.132 | [2] 0 | epoxomicin 0.048 | [3] 0.026 | [4] -0.043 | [5] 0.008 | rosiglitazone 0.016 | [6] -0.02 | [7] -0.149

RAB5C isoform 2 (UniProt P51148)
inactive: [1] 0.004 | volasertib 0.045 | [2] -0.024 | epoxomicin 0 | [3] 0.029 | [4] -0.002 | [5] 0 | rosiglitazone -0.011 | [6] -0.032 | [7] 0.018

RAD51 (UniProt Q06609)
Sequence of UniProt Q06609 (Q06609 whole entry, looked up): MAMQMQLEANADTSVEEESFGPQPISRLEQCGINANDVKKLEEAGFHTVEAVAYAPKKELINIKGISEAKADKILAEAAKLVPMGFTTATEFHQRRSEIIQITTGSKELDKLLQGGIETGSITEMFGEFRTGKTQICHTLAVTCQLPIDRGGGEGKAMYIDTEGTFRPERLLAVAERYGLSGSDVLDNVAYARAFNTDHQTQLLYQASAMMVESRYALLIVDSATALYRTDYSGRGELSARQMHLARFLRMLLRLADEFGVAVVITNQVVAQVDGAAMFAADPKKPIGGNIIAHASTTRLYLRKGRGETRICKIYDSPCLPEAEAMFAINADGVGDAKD
inactive: [1] 0.013 | volasertib 0.113 | [2] 0.026 | epoxomicin 0.157 | [3] -0.029 | [4] -0.011 | [5] -0.024 | rosiglitazone -0.016 | [6] -0.075 | [7] 0.051

RPA3 (UniProt P35244)
Sequence of UniProt P35244 (P35244 whole entry, looked up): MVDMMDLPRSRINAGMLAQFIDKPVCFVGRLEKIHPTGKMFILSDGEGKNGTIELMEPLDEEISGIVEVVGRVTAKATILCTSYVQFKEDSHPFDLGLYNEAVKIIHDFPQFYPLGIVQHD
inactive: [1] -0.006 | volasertib -0.056 | [2] -0.002 | epoxomicin 0.06 | [3] 0.021 | [4] -0.044 | [5] 0.163 | rosiglitazone 0.003 | [6] -0.054 | [7] 0.039

SDCBP isoform 2 (UniProt O00560)
Sequence of UniProt O00560 (O00560 whole entry, looked up): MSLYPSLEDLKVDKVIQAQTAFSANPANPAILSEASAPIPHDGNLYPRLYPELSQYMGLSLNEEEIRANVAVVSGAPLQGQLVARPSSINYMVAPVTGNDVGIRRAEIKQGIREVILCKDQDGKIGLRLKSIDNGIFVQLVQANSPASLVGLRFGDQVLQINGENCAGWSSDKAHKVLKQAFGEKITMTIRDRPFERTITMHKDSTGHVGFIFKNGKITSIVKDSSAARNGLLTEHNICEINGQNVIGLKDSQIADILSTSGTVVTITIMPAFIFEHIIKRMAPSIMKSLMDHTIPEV
inactive: [1] -0.015 | volasertib -0.221 | [2] -0.021 | epoxomicin 0.056 | [3] -0.068 | [4] -0.234 | rosiglitazone 0.105 | [6] -0.196 | [7] -0.208

RAB3GAP2 (UniProt Q9H2M9)
inactive: [1] -0.101 | volasertib -0.358 | [2] 0.044 | epoxomicin 0.022 | [3] -0.041 | [4] 0.088 | [5] 0.04 | rosiglitazone 0.053 | [6] 0.133 | [7] -0.132

RRAS2 isoform 4 (UniProt P62070)
inactive: [1] 0.061 | volasertib 0.124 | [2] -0.048 | epoxomicin 0.063 | [3] 0.004 | [4] 0.014 | [5] -0.013 | rosiglitazone 0.019 | [6] -0.064
active: [7] 0.207

RPS9 (UniProt P46781)
inactive: [1] 0.203 | volasertib 0.339 | [2] 0.02 | epoxomicin -0.24 | [3] 0.025 | [4] 0.088 | [5] -0.095 | rosiglitazone -0.078 | [6] 0.174 | [7] 0.146

RAB3D (UniProt O95716)
inactive: [1] 0.039 | volasertib 0.025 | [2] 0.097 | [3] 0.067 | [4] 0.041 | [5] -0.098 | rosiglitazone -0.013 | [6] 0.103 | [7] 0.129

RBIS (UniProt Q8N0T1)
Sequence of UniProt Q8N0T1 (Q8N0T1 whole entry, looked up): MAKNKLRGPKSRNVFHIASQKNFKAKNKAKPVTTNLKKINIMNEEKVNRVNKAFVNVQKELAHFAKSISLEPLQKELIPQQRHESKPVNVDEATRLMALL
inactive: [1] 0.105 | volasertib 0.06 | [2] -0.012 | epoxomicin 0.204 | [3] 0.034 | [4] 0.075 | [5] -0.108 | rosiglitazone -0.008 | [6] 0.026 | [7] -0.034

RAP2C (UniProt Q9Y3L5)
inactive: [1] 0.02 | volasertib 0.05 | [2] 0.042 | epoxomicin 0.172 | [3] 0.054 | [4] 0.097 | [5] 0.052 | rosiglitazone -0.045 | [6] -0.105 | [7] 0.173
